# Substitutions are numbered along the chain they refer to.
# Columns and labels:
# Test in all cases: protein-binding microarray (PBM); PBM: ~300 nM protein, 6 mM HEPES pH 7.8, 80 mM KCl, 0.5 mM EDTA, 0.5 mM EGTA, 6% glycerol, 35 ng/ul poly-dIdC, 1% milk, 1 h, room temperature; Ap Aiptasia and Nv Nematostella (sea anemones) / Co Capsaspora / Aq Amphimedon (sponge) / Dm Drosophila / Hu human; RHD is the Rel homology domain; high values mean tight binding
# Conditions in all cases: dsDNA, one strand shown
# GST-Ap-NF-kB RHD = target: T1, GST-Ap-NF-kB RHD (Exaiptasia pallida (Aiptasia), UniProt A0A913YAJ5 2-422)
# T1 sequence: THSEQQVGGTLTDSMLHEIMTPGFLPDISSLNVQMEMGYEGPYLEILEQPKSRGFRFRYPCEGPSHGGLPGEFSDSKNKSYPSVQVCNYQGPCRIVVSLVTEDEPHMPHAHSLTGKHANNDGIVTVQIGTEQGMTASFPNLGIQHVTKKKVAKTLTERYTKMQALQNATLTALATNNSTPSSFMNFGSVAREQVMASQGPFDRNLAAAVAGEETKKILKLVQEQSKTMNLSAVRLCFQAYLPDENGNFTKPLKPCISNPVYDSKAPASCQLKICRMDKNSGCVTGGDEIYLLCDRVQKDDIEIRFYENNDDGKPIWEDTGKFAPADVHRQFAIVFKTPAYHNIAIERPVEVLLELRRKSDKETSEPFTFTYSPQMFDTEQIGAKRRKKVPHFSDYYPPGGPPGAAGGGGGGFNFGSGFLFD
# [1] = target: T2, GST-Nv-NF-kB (Cys allele) (Nematostella vectensis, UniProt E5G601 2-411)
# T2 sequence: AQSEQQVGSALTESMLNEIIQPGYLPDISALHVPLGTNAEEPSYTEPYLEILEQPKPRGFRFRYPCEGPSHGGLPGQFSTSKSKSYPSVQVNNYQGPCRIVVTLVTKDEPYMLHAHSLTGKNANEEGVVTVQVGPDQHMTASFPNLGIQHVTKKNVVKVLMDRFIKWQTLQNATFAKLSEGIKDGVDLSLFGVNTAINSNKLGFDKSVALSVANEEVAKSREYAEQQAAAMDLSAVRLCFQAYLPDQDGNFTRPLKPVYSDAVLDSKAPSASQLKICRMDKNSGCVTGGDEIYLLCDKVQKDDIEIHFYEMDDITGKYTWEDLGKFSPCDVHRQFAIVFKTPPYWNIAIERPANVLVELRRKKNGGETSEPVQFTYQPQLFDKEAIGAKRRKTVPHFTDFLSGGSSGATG
# [2] = target: T3, GST-Nv-NF-kB (Ser allele) (Nematostella vectensis, UniProt A7UNT2 2-411)
# T3 sequence: T2 sequence with Q21R, C66S, S207N, E215Q, V217A, E225K, A268E, D399E
# GST-Co-NF-kB = target: T4, GST-Co-NF-kB (Capsaspora owczarzaki, UniProt F1ARL5 200-546)
# T4 sequence: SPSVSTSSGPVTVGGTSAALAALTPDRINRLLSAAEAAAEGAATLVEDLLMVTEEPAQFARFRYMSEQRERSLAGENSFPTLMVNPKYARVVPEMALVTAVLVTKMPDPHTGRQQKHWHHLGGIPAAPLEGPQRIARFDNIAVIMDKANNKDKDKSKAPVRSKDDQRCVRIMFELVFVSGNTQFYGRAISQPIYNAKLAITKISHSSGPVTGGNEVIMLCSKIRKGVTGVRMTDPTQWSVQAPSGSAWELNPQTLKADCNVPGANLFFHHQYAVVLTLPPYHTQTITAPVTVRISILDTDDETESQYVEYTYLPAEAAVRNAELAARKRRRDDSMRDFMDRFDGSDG
# GST-Dm-Relish = target: T5, GST-Dm-Relish (Drosophila melanogaster, UniProt Q94527 99-473)
# T5 sequence: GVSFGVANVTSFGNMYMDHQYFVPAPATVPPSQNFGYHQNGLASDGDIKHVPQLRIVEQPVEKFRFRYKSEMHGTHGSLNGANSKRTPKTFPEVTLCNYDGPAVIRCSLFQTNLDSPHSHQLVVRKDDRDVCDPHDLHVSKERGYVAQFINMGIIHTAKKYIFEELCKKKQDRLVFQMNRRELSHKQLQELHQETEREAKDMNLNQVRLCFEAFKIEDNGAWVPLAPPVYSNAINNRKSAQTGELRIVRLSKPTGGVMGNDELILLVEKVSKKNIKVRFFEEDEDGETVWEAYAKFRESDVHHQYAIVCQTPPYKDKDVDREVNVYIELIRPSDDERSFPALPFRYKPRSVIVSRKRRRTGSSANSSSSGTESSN
# GST-Aq-NF-kB = target: T6, GST-Aq-NF-kB (Amphimedon queenslandica, UniProt A9Y5G7 2-389)
# T6 sequence: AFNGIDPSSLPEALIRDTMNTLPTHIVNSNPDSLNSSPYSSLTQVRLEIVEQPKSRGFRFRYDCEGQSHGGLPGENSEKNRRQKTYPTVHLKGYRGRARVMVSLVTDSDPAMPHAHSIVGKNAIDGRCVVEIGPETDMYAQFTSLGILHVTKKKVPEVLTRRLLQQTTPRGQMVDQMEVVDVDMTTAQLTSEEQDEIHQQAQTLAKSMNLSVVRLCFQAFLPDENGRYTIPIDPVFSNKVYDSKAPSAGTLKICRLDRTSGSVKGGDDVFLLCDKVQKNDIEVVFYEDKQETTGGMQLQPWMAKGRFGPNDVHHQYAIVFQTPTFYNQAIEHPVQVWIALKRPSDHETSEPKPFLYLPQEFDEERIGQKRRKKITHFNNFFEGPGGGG
# GST-Hu-p50 = GST-Hu-p50 (Homo sapiens, UniProt P19838 7-356)
# GST-Hu-p50, sequence (P19838 7-356): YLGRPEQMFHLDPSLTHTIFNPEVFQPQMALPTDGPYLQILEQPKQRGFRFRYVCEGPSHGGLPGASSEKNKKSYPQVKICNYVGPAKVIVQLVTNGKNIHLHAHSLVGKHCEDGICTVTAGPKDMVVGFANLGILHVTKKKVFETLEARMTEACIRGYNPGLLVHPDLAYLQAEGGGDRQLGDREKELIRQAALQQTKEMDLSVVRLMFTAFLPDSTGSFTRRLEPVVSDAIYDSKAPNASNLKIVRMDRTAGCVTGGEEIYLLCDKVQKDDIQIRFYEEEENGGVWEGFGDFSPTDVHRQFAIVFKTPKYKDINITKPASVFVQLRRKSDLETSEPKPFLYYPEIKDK
Sequence,binding signal (GST-Ap-NF-kB RHD),binding signal [1],binding signal [2],binding signal (GST-Co-NF-kB),binding signal (GST-Dm-Relish),binding signal (GST-Aq-NF-kB),binding signal (GST-Hu-p50)
CCGATTAACATCATTTTGGGGACTGATGTTAATCGGGTCTTGATTCGCTTGACGCTGCTG,2.93 z-score,3.66 z-score,3.16 z-score,1.94 z-score,1.4 z-score,4.11 z-score,3.28 z-score
CCGATTAACATCAAGAATCCCCTTGATGTTAATCGGGTCTTGATTCGCTTGACGCTGCTG,7.94 z-score,9.47 z-score,10.9 z-score,2.64 z-score,8.39 z-score,7.11 z-score,7.63 z-score
CCGATTAACATCACAGAAATCCCTGATGTTAATCGGGTCTTGATTCGCTTGACGCTGCTG,4.33 z-score,3.88 z-score,3.79 z-score,1.43 z-score,5.77 z-score,3.9 z-score,3.37 z-score
CCGATTAACATCAATAAAACCCCTGATGTTAATCGGGTCTTGATTCGCTTGACGCTGCTG,5.73 z-score,5.27 z-score,5.34 z-score,2.26 z-score,7.35 z-score,5.25 z-score,6.19 z-score
CCGATTAACATCAATTCCCCTGATGATGTTAATCGGGTCTTGATTCGCTTGACGCTGCTG,6.84 z-score,7.45 z-score,9.02 z-score,5.73 z-score,3.81 z-score,4.89 z-score,5.75 z-score
CCGATTAACATCAAGACTTTCCCTGATGTTAATCGGGTCTTGATTCGCTTGACGCTGCTG,4.06 z-score,5.48 z-score,5.59 z-score,2.92 z-score,2.82 z-score,6.09 z-score,4.12 z-score
CCGATTAACATCAGGATTCTCCCTGATGTTAATCGGGTCTTGATTCGCTTGACGCTGCTG,3.03 z-score,4.71 z-score,3.05 z-score,1.79 z-score,1.49 z-score,6.5 z-score,3.33 z-score
CCGATTAACATCAATCACCCCCCTGATGTTAATCGGGTCTTGATTCGCTTGACGCTGCTG,4.05 z-score,4.27 z-score,4.76 z-score,4.97 z-score,4.64 z-score,5.36 z-score,4.4 z-score
CCGATTAACATCAATCTTTCCCCTGATGTTAATCGGGTCTTGATTCGCTTGACGCTGCTG,5.5 z-score,7.61 z-score,8.93 z-score,8.32 z-score,3.33 z-score,5.91 z-score,5.41 z-score
CCGATTAACATCAGGGGAAGTTATGATGTTAATCGGGTCTTGATTCGCTTGACGCTGCTG,7.14 z-score,9.1 z-score,9.37 z-score,7.7 z-score,7.34 z-score,7.08 z-score,6.64 z-score
CCGATTAACATCAAAACTCCCCCTGATGTTAATCGGGTCTTGATTCGCTTGACGCTGCTG,9.31 z-score,8.47 z-score,9.96 z-score,9.22 z-score,8.02 z-score,7.6 z-score,8.06 z-score
CCGATTAACATCACGGGAAATCCTGATGTTAATCGGGTCTTGATTCGCTTGACGCTGCTG,5.03 z-score,6.03 z-score,5.29 z-score,4.57 z-score,6.3 z-score,6.18 z-score,3.91 z-score
CCGATTAACATCAAGGGTTTCCCTGATGTTAATCGGGTCTTGATTCGCTTGACGCTGCTG,4.12 z-score,4.79 z-score,4.07 z-score,3.82 z-score,7.83 z-score,5.56 z-score,3.28 z-score
CCGATTAACATCATGGGGAAAAATGATGTTAATCGGGTCTTGATTCGCTTGACGCTGCTG,5.03 z-score,6.62 z-score,8.82 z-score,9.78 z-score,2.39 z-score,4.9 z-score,5.43 z-score
CCGATTAACATCAGGGGGGTTTATGATGTTAATCGGGTCTTGATTCGCTTGACGCTGCTG,7.17 z-score,5.54 z-score,6.69 z-score,4.39 z-score,8.97 z-score,6.15 z-score,6.31 z-score
CCGATTAACATCAAAAAATACCCTGATGTTAATCGGGTCTTGATTCGCTTGACGCTGCTG,6.17 z-score,9.78 z-score,8.7 z-score,3.1 z-score,8.93 z-score,8.03 z-score,6.73 z-score
CCGATTAACATCAGGGAAATCCATGATGTTAATCGGGTCTTGATTCGCTTGACGCTGCTG,4.11 z-score,5.43 z-score,5.07 z-score,3.28 z-score,5.65 z-score,5.63 z-score,3.96 z-score
CCGATTAACATCAGAAAAACCCCTGATGTTAATCGGGTCTTGATTCGCTTGACGCTGCTG,7.98 z-score,8.56 z-score,7.56 z-score,2.03 z-score,9.4 z-score,7.67 z-score,7.6 z-score
CCGATTAACATCAGGGATCCCCCTGATGTTAATCGGGTCTTGATTCGCTTGACGCTGCTG,12 z-score,10.2 z-score,9.22 z-score,5.15 z-score,11.1 z-score,10.3 z-score,6.45 z-score
CCGATTAACATCAAGGGACCCCCTGATGTTAATCGGGTCTTGATTCGCTTGACGCTGCTG,5.77 z-score,3.16 z-score,3.36 z-score,2.03 z-score,7.64 z-score,4.72 z-score,3.57 z-score
CCGATTAACATCAGGGGGAGAACTGATGTTAATCGGGTCTTGATTCGCTTGACGCTGCTG,6.04 z-score,5.02 z-score,6.45 z-score,7.22 z-score,6.51 z-score,4.8 z-score,5.85 z-score
CCGATTAACATCAAGGGGAAGGGTGATGTTAATCGGGTCTTGATTCGCTTGACGCTGCTG,4.52 z-score,5.48 z-score,5.81 z-score,3.95 z-score,2 z-score,4.16 z-score,4.32 z-score
CCGATTAACATCAAATTCCCCCATGATGTTAATCGGGTCTTGATTCGCTTGACGCTGCTG,8.6 z-score,8.92 z-score,9.99 z-score,9.97 z-score,7.71 z-score,6.9 z-score,7.09 z-score
CCGATTAACATCACCCCATCCCCTGATGTTAATCGGGTCTTGATTCGCTTGACGCTGCTG,4.19 z-score,2.64 z-score,4.17 z-score,2.99 z-score,2.37 z-score,3.17 z-score,3.3 z-score

# From publication PMC5700166
